Inconclusive results are not listed. Active and inactive are the calls of the source. Unless noted, the call rests on the fitted dose curve; in most records, active means well fitted curve in the direction sought with a large enough effect; inconclusive means small, poorly fitted or top-dose-only effect, or another doubt; inactive means no such curve, though single readings can be large; an effect the other way counts as inactive or inconclusive.
How the values were obtained:
[1] = molecular target: Estrogen receptor (Homo sapiens) (UniProt P03372); test: qHTS assay for small molecule antagonists of estrogen receptor alpha signaling (AID 588513; active means well fitted curve in the direction sought with a large enough effect in the signal ratio, with a control signal flat, not every such curve was filed as active; the % refers to the signal ratio; further: on the % scale 0 is the no-effect control and ±100 the full control effect)
Outline: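 Cells were plated at 5000/well and incubated 4 h at 37 C. Compounds were added as 1:2 dilution series, duplicates. 17-beta-estradiol (0.5nM final) was added for 18 h before CCF4 detection.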

[2] = molecular target: Estrogen receptor (Homo sapiens) (UniProt P03372); test: qHTS assay for small molecule agonists of estrogen receptor alpha signaling (AID 588514; calls by dose curve;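 further: 0% = vehicle only and 100% = reference agonist; nearly all actives have a fitted effect of over 70% in size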)
Outline: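 ER-alpha-UAS-bla GripTite HEK293 cells, 5000/well in 2% charcoal/dextran-stripped FBS medium, treated with compound titrations 18 h at 37 C. CCF4 beta-lactamase read by fluorescence after 2 h RT; normalised to 20 nM 17-beta-estradiol (100%) and DMSO (0%), Hill fit for EC50 and efficacy.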

[3] = molecular target: Glucocorticoid receptor (Homo sapiens) (UniProt P04150); test: qHTS assay for small molecule agonists of glucocorticoid receptor signaling (AID 588532; active means well fitted curve in the direction sought with a large enough effect in the signal ratio, with a control signal flat; the % refers to the signal ratio;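 further: 100% = dexamethasone at 0.1 µM and 0% = DMSO only wells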); settings: HeLa MMTV-bla, beta-lactamase ratio, agonist, 18 h; stronger effect = higher value; percent of dexamethasone control, DMSO zero
Outline: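 Agonist-mode qHTS: GRE-driven beta-lactamase in HeLa cells exposed 18 h to titrated compounds (up to 92 uM), then CCF4 ratio read after 2 h at RT; Hill-fitted EC50, efficacy relative to 0.1 uM dexamethasone.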

[4] = qHTS assay for small molecule antagonists of peroxisome proliferator-activated receptor delta signaling (AID 588535); settings: HEK293T PPARd-UAS-bla, beta-lactamase FRET ratio, 18 h; 460 nm channel;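 further: cells co-treated with a PPAR-delta agonist as stimulator during compound exposure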
Outline: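 HEK293T PPAR-delta-UAS-bla cells, 4000/well, 2% charcoal/dextran FBS; 5 h 37 C; cpd titration; 18 h 37 C; CCF4 2 h RT; FI 460/530 nm; Hill fit → IC50, efficacy.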

[5] = molecular target: Vitamin D3 receptor (Homo sapiens) (UniProt P11473); test: qHTS assay for small molecule antagonists of vitamin D receptor signaling (AID 588541; calls by dose curve;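 further: receptor activated by calcitriol during compound treatment; series mostly up to about 77 µM; on the % scale 0 is the no-effect control and ±100 the full control effect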)
Outline: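 Antagonist-mode beta-lactamase reporter assay: HEK293T VDR-UAS-bla cells were exposed to titrated compound alongside 1-alpha,25-dihydroxyvitamin D3 at 3 nM final for 16 h. Values were normalized to the 50 nM agonist control and DMSO basal, with IC50 and efficacy from Hill equation fits.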

[6] = qHTS assay for small molecule agonists of retinoid X receptor alpha signaling (AID 588544; calls by dose curve;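 on activation: 0% = DMSO basal wells and 100% = reference agonist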); settings: HEK293T RXRa-UAS-bla, beta-lactamase reporter, 18 h; 530 nm emission
[7] = molecular target: Retinoic acid receptor RXR-alpha (Homo sapiens) (UniProt P19793); test: as above
[8] = molecular target: Thyroid hormone receptor beta (Homo sapiens) (UniProt P10828); test: qHTS assay for small molecule agonists of thyroid hormone receptor beta signaling (AID 588545; calls by dose curve;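 further: 0% = DMSO only and 100% = 10 nM T3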)
Outline: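 TR-UAS-bla GripTite HEK 293 cells (2500/well, medium with 2% charcoal/dextran FBS) were treated in agonist mode for 18 h at 37 C, titrated. Beta-lactamase was read by CCF4 ratio after 2 h; normalized to 10 nM T3 (100%) and DMSO, Hill-fitted for EC50 and efficacy.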

[9] = qHTS assay for small molecule antagonists of retinoid X receptor alpha signaling (AID 588546; active means well fitted inhibition curve with a large enough effect in the signal ratio, with a control signal flat, not every such curve was filed as active; the % refers to the signal ratio;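 further: cells stimulated with 9-cis-retinoic acid as agonist; on the % scale 0 is the no-effect control and ±100 the full control effect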); settings: HEK293T RXRa-UAS-bla, beta-lactamase ratio, antagonist mode; measured here: W530 green channel, cytotoxicity proxy
Outline: (§1)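 Beta-lactamase reporter inhibition, read as CCF4 fluorescence ratio (ex 405, em 460/530 nm) after 2 h at RT. HEK293T UAS-bla cells, 2500/well, were stimulated with 9-cis-RA at 500 or 100 nM final alongside test compound for 18 h at 37 C.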

[10] = molecular target: Thyroid hormone receptor beta (Homo sapiens) (UniProt P10828); test: qHTS assay for small molecule antagonists of thyroid hormone receptor beta signaling (AID 588547; active means well fitted inhibition curve with a large enough effect in the signal ratio, with a control signal flat, not every such curve was filed as active; the % refers to the signal ratio); settings: TR-UAS-bla HEK293, beta-lactamase ratio, antagonist mode, 18 h
Outline: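 Inhibition of T3-driven (0.4nM final) beta-lactamase reporter activity was measured over 0.59 nM to 92 uM compound after 18 h at 37 C. The cells were GripTite HEK293 TR-UAS-bla in charcoal/dextran-stripped serum, with CCF4 ratio read-out and IC50 from Hill fits.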

[11] = qHTS assay for small molecule activators of the nuclear factor-kappa B (NF-kB) signaling pathway (AID 651749; active means well fitted activation curve with a large enough effect in the signal ratio; the % refers to the signal ratio; further: series mostly up to about 77 µM; % of control where 0% means no effect); settings: NF-kB-bla ME-180 cells, beta-lactamase FRET ratio, 16 h; activation: stronger effect = higher value
Outline: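 Readout: beta-lactamase reporter driven by an NF-kB response element, detected fluorescently as loss of FRET. Cells were the ME-180 line, treated 16 hr at 37C with pin-transferred compound.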

[12] = qHTS assay for environmental chemicals that activate the Aryl hydrocarbon Receptor (AhR) signaling pathway (AID 651777); settings: 1A2-DRE human hepatoma cells, luciferase, 24 h; activation: stronger effect = higher value; further: % of control where 0% means no effect; nearly all actives have a fitted effect of over 15% in size
Outline: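 Human hepatoma 1A2-DRE cells stably carrying a DRE/CYP1A2 promoter–luciferase reporter, 1,200 cells/well, exposed to compound 24 hr at 37 C. Luciferase read by One-Glo luminescence after 30 min at room temperature; increased signal marks AhR activation.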

[13] = molecular target: Peroxisome proliferator-activated receptor alpha (Homo sapiens) (UniProt Q07869); test: qHTS assay for small molecule agonists of the peroxisome proliferator-activated receptor alpha (PPARalpha) signaling pathway (AID 651778); settings: PathHunter PPARalpha complementation, chemiluminescence, 6 h; max response: stronger effect = higher value; further: % of control where 0% means no effect
Outline: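 Chemiluminescence from complemented enzyme reported PPARalpha activation in cells after 6 hr of compound treatment at 37 C. The detection reagent was incubated for 60 min at room temperature, and compounds were scored as agonists.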

[14] = qHTS assay for small molecule agonists of the antioxidant response element (ARE) signaling pathway measured by Nrf2-dependant transcriptional activity - cell viability counter screen (AID 720653; active means well fitted curve in the direction sought with a large enough effect in the repeat runs; an effect the other way counts as inactive or inconclusive; further: on the % scale 0 is the no-effect control and ±100 the full control effect); settings: ARE-bla HepG2 viability, CellTiter-Glo ATP luminescence, 16 h; max response: stronger effect = lower value
Outline: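 Cytotoxicity counter screen: intracellular ATP quantified by CellTiter-Glo luminescence in the same ARE-bla HepG2 plates, after 16 h compound exposure and a 2 h beta-lactamase substrate step.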

[15] = qHTS assay for cell viability of HEK293 cells (AID 743288); settings: ATP luminescence (CellTiter-Glo), 18 h; max response: stronger effect = lower value; further: on the % scale 0 is the no-effect control and ±100 the full control effect; nearly all actives have a fitted effect of over 50% in size
Outline: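 The Tox21 protocol used parental HEK293 cells treated for 18 h at 37 C with compounds delivered by pintool; ATP-coupled luminescence after 30 min at room temperature gave viability.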

[16] = qHTS assay for cell viability of the p53RE-bla HCT-116 cell line (AID 743292); further: on the % scale 0 is the no-effect control and ±100 the full control effect; nearly all actives have a fitted effect of over 55% in size
Outline: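 CellSensor p53RE-bla HCT-116 cells (4,000/well) pre-incubated 5 h at 37 C, then exposed to compounds in DMSO for 16 h at 37 C. Viability read as ATP content by CellTiter-Glo luminescence after 30 min at room temperature.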

[17] = molecular target: Nuclear receptor subfamily 1 group I member 2 (Rattus norvegicus) (UniProt Q9R1A7); test: qHTS assay for small molecule activators of the rat pregnane X receptor (rPXR) signaling pathway (AID 651751; call rule not given here; further: 0% is about no effect); settings: rPXR reporter cells, luciferase (One-Glo), 24 h
[18] = qHTS assay for small molecule activators of the human pregnane X receptor (PXR) signaling pathway (AID 720659; call rule not given here; further: 0% is about no effect)
[19] = molecular target: Peroxisome proliferator-activated receptor gamma (Homo sapiens) (UniProt P37231); test: qHTS assay for small molecule agonists of peroxisome proliferator-activated receptor gamma signaling (AID 588536; active means well fitted curve in the direction sought with a large enough effect in the signal ratio, with a control signal flat, not every such curve was filed as active; the % refers to the signal ratio;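 further: 0% = DMSO basal wells and 100% = rosiglitazone at 2 µM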)
Outline: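 HEK293 UAS-bla reporter line, 1% charcoal/dextran FBS; titration, 16 h, 37 C; CCF4 loading 2 h RT; fluorescence 460/530 nm. Normalized to rosiglitazone 2 uM = 100%, DMSO = 0%.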

[20] = molecular target: Retinoic acid receptor RXR-alpha (Homo sapiens) (UniProt P19793); test: qHTS assay for small molecule antagonists of retinoid X receptor alpha signaling (AID 588546); settings: HEK293T RXRa-UAS-bla, beta-lactamase ratio, antagonist mode;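 further: cells stimulated with 9-cis-retinoic acid as agonist; on the % scale 0 is the no-effect control and ±100 the full control effect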
Outline: as §1

Chain of Thyroid hormone receptor beta (Homo sapiens) (P10828 whole entry, looked up): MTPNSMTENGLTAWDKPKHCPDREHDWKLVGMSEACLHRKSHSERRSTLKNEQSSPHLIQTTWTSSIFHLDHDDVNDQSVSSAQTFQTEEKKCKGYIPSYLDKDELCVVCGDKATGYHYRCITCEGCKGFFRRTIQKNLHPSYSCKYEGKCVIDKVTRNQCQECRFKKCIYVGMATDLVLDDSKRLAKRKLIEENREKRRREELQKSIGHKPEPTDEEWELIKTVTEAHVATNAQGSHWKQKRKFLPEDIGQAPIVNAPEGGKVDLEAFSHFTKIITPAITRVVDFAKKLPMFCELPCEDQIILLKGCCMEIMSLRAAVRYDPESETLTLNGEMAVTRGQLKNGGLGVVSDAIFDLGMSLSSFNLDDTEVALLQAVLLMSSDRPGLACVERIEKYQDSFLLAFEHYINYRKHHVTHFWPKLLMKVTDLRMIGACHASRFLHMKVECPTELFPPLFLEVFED
Chain of Nuclear receptor subfamily 1 group I member 2 (Rattus norvegicus) (Q9R1A7 whole entry, looked up): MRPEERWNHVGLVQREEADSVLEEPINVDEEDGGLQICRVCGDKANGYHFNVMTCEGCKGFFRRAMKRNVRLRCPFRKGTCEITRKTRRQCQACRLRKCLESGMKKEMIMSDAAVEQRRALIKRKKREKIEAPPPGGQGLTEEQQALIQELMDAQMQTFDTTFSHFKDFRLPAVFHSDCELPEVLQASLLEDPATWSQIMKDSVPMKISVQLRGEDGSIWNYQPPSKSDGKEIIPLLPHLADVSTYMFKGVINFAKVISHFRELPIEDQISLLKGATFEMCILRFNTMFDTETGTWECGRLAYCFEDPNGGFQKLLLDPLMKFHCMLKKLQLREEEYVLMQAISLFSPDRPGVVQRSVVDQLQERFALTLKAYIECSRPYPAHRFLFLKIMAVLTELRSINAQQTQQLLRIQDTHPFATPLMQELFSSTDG
Chain of Glucocorticoid receptor (Homo sapiens) (P04150 whole entry, looked up): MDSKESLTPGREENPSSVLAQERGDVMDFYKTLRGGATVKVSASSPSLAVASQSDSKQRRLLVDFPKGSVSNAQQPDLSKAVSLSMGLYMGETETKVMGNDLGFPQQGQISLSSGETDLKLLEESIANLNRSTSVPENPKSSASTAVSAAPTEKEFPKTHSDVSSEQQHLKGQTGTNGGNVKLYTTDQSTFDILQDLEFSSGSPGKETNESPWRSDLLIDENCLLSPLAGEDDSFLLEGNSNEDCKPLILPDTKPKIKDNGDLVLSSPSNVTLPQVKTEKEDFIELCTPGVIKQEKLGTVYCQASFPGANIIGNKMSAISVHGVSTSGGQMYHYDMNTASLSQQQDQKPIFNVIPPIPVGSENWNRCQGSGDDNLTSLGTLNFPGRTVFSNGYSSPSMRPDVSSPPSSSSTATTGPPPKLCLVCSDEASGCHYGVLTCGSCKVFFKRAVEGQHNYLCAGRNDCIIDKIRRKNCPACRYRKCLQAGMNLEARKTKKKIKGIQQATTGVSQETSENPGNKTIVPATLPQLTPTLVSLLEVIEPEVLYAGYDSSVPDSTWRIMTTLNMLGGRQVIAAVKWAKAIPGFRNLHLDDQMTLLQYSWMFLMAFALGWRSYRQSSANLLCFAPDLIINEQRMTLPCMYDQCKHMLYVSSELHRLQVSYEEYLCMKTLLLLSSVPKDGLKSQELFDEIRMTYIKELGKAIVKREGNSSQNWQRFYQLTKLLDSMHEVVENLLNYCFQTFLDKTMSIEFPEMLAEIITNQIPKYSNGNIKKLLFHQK
Chain of Peroxisome proliferator-activated receptor gamma (Homo sapiens) (P37231 whole entry, looked up): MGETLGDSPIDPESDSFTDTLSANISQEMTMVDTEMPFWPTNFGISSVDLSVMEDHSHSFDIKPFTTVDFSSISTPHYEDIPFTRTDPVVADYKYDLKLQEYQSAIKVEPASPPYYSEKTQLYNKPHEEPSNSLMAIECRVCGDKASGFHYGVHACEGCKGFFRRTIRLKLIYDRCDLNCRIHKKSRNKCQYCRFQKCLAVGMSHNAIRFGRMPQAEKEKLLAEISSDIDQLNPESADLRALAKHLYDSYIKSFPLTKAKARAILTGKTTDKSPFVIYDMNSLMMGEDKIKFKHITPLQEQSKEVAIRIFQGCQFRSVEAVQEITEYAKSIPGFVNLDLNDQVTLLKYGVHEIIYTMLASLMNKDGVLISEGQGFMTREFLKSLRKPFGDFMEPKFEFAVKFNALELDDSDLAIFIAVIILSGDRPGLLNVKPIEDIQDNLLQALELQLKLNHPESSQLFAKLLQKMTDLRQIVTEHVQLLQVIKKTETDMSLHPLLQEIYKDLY
Chain of Vitamin D3 receptor (Homo sapiens) (P11473 whole entry, looked up): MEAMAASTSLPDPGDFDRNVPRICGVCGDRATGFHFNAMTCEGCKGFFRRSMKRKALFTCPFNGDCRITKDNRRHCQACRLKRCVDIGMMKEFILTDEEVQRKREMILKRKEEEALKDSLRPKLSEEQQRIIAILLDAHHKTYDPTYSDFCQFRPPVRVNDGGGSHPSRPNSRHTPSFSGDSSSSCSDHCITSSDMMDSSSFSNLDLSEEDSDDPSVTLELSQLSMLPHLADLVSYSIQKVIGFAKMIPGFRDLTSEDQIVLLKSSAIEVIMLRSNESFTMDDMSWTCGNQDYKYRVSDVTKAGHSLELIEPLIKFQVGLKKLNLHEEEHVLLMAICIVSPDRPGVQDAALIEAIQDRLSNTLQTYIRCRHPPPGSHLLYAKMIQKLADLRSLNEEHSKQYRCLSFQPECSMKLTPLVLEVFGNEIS
Chain of Estrogen receptor (Homo sapiens) (P03372 whole entry, looked up): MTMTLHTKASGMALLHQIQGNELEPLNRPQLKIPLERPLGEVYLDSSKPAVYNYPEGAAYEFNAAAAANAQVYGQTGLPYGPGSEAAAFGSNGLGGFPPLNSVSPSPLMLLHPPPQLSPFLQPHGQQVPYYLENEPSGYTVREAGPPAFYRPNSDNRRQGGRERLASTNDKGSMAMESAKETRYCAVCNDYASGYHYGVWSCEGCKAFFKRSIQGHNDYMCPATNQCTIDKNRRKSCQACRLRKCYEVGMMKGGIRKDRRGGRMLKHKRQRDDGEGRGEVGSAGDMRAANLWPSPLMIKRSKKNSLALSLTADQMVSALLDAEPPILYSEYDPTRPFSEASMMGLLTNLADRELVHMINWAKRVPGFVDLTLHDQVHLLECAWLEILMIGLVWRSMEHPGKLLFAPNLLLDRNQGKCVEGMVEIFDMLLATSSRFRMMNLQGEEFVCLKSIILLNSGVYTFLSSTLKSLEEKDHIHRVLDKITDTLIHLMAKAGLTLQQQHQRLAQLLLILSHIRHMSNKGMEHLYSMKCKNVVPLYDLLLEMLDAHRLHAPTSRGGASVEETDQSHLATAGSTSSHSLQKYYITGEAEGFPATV
Chain of Peroxisome proliferator-activated receptor alpha (Homo sapiens) (Q07869 whole entry, looked up): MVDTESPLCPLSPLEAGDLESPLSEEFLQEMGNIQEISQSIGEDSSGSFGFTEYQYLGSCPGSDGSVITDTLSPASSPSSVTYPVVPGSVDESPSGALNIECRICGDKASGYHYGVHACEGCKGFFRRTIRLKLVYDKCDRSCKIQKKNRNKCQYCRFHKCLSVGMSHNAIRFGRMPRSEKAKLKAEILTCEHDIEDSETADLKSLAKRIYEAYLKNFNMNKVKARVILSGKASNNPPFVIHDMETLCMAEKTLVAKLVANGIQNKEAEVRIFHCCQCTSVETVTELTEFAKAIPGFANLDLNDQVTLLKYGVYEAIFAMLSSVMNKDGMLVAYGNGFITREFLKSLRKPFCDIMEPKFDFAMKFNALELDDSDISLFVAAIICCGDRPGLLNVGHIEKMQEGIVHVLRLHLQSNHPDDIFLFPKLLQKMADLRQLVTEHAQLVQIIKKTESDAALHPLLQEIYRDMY
Chain of Retinoic acid receptor RXR-alpha (Homo sapiens) (P19793 whole entry, looked up): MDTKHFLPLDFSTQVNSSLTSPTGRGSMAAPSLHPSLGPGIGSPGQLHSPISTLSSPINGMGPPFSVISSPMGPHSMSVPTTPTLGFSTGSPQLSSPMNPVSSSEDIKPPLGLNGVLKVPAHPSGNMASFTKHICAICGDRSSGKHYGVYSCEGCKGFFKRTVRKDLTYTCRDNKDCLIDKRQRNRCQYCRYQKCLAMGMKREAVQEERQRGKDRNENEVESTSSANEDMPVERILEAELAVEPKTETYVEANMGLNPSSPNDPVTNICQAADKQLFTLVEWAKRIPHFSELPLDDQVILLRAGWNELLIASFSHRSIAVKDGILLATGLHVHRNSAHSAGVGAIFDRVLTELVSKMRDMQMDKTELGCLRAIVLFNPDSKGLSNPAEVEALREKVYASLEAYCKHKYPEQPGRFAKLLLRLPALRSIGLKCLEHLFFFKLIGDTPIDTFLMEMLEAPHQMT

O=C(O)CCCCCCCCCCC(=O)O
18.9%: max response [4]
2.61%: max response [9]
0.198%: max response [6]
inactive: Potency [1] | Potency [2] | activation [3] -1.99% | Potency [5] | Potency [7] | Potency [8] | activity change % (negative = inhibition) [10] 17.5% | activation [11] -0.986% | activation [12] 3.26% | max response [13] -1.09% | max response [14] -6.19% | max response [15] -10.8% | Potency [16] | max response [17] 0.83% | outcome [18]

C=C[Si](OCCOC)(OCCOC)OCCOC
-8.04%: max response [9]
25.9%: max response [4]
inactive: Potency [1] | Potency [2] | activation [3] -9.96% | outcome [19] | Potency [5] | Potency [7] | Potency [8] | max response [20] 2.22% | activation [12] 0.581% | max response [13] -0.929% | max response [14] 15.4% | max response [15] -9.27% | Potency [16] | max response [17] 1.26% | outcome [18]
-7.07%: max response [6]

CCSC(=O)N(CC(C)C)CC(C)C
-7.79%: max response [9]
-16.2%: max response [4]
-8.61%: max response [6]
inactive: Potency [1] | Potency [2] | activation [3] -2.35% | outcome [19] | Potency [7] | Potency [8] | max response [20] -2.54% | activation [11] -0.513% | activation [12] 0.255% | max response [13] -0.436% | max response [14] -3.63% | max response [15] -1.7% | max response [17] 2.63% | outcome [18]

O=C(O)c1ccc(C(=O)O)c(C(=O)O)c1
-4.49%: max response [9]
-17.6%: max response [6]
-62.8%: max response [4]
inactive: Potency [1] | Potency [2] | activation [3] -1.87% | outcome [19] | Potency [7] | Potency [8] | max response [20] -0.212% | activity change % (negative = inhibition) [10] 8.09% | activation [11] -0.152% | activation [12] 0.771% | max response [13] -1.17% | max response [14] -4.75% | max response [15] -0.128% | Potency [16] | max response [17] 0.399% | outcome [18]

COC(=O)c1cccc(C(=O)OC)c1
-11.8%: max response [6]
inactive: Potency [1] | Potency [2] | outcome [19] | Potency [5] | Potency [7] | Potency [8] | max response [20] -0.335% | activity change % (negative = inhibition) [10] 1.41% | activation [12] 1.87% | max response [13] 0.364% | max response [14] -6.37% | max response [15] -8.05% | Potency [16] | max response [17] 2.45%
-14.8%: max response [9]
-2.46%: max response [4]

CC(C)C(=O)OCC(C)(C)C(O)C(C)C (centres undefined)
inactive: Potency [1] | Potency [2] | activation [3] -3.75% | outcome [19] | Potency [5] | Potency [7] | Potency [8] | max response [20] -10.9% | activity change % (negative = inhibition) [10] -5.03% | activation [11] -1.26% | activation [12] -2.96% | max response [13] -0.497% | max response [14] -3.28% | max response [15] -9.28% | Potency [16] | max response [17] -1.98% | outcome [18]
1.76%: max response [4]
6.96%: max response [6]
-13.9%: max response [9]

From PubChem BioAssay (NCATS)
